In all, about 5,500 compounds went through this assay and about 2,000 (36%) were called active. Another 18% or so got no clear call; they are omitted. Rule as the data show it: active = normalized growth mostly below about 0.91 (no sharp cut-off); inconclusive = no clear call, values can overlap the other calls; inactive = mostly above about 0.92. The list shows a part of the results.
Assay: chemical genetic growth profiling, strain panel (AID 1159580);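 also: tested at 20 µM; growth read once vehicle control cultures reached saturation at 30 °C; 1 = growth at the plate median or of vehicle wells; lower values mean less growth of the strain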
Conditions: growth OD

Measured: normalized growth

CC(C)(C)NCC(O)COc1cccc2c1C[C@H](O)[C@H](O)C2 (stereo not given in full)
inactive: S. cerevisiae deletion strains, locus YJR075W, strain HOC1, hits give low values 1 | S. cerevisiae deletion strains, locus YKL009W, strain mrt4, hits give low values 0.972 | S. cerevisiae deletion strains, locus YKL068W, hits give low values 0.986 | S. cerevisiae deletion strains, locus YKL085W, strain MDH1 (second series), hits give low values 0.99 | S. cerevisiae deletion strains, locus YKL085W, strain MDH1, hits give low values 0.99 | S. cerevisiae deletion strains, locus YKL160W, strain elf1, hits give low values 1.01 | S. cerevisiae deletion strains, locus YKL190W, strain CNB1, hits give low values 0.993 | S. cerevisiae deletion strains, locus YKR001C, strain vps1, hits give low values 1 | S. cerevisiae deletion strains, locus YKR026C, strain gcn3, hits give low values 1.01 | S. cerevisiae deletion strains, locus YKR091W, strain srl3, hits give low values 0.993 | S. cerevisiae deletion strains, locus YLL001W, strain dnm1, hits give low values 1.01 | S. cerevisiae deletion strains, locus YLL026W, hits give low values 1.01 | S. cerevisiae deletion strains, locus YLL041C, strain sdh2, hits give low values 1 | S. cerevisiae deletion strains, locus YLR027C, strain aat2, hits give low values 1 | S. cerevisiae deletion strains, locus YLR039C, strain RIC1, hits give low values 0.973 | S. cerevisiae deletion strains, locus YLR058C, strain SHM2, hits give low values 0.997 | S. cerevisiae deletion strains, locus YLR102C, strain apc9, hits give low values 0.992 | S. cerevisiae deletion strains, locus YLR113W, strain HOG1, hits give low values 1.05 | S. cerevisiae deletion strains, locus YLR221C, strain rsa3, hits give low values 1 | S. cerevisiae deletion strains, locus YLR258W, strain gsy2, hits give low values 0.998 | S. cerevisiae deletion strains, locus YLR262C, strain YPT6 (second series), hits give low values 1.01 | S. cerevisiae deletion strains, locus YLR262C, strain YPT6, hits give low values 0.928 | S. cerevisiae deletion strains, locus YLR268W, strain sec22, hits give low values 0.994 | S. cerevisiae deletion strains, locus YLR320W, strain mms22, hits give low values 1.02 | S. cerevisiae deletion strains, locus YLR330W, strain CHS5, hits give low values 0.986 | S. cerevisiae deletion strains, locus YLR342W, strain FKS1 (second series), hits give low values 0.993 | S. cerevisiae deletion strains, locus YLR342W, strain FKS1, hits give low values 1.01 | S. cerevisiae deletion strains, locus YLR357W, strain rsc2, hits give low values 1.01 | S. cerevisiae deletion strains, locus YLR370C, strain arc18, hits give low values 1.02 | S. cerevisiae deletion strains, locus YLR371W, strain rom2, hits give low values 0.994 | S. cerevisiae deletion strains, locus YLR384C, strain iki3, hits give low values 1.02 | S. cerevisiae deletion strains, locus YLR418C, strain cdc73, hits give low values 0.946 | S. cerevisiae deletion strains, locus YML016C, strain PPZ1, hits give low values 1 | S. cerevisiae deletion strains, locus YML032C, strain rad52, hits give low values 0.999 | S. cerevisiae deletion strains, locus YML120C, strain ndi1, hits give low values 1.01 | S. cerevisiae deletion strains, locus YML124C, strain tub3, hits give low values 0.995 | S. cerevisiae deletion strains, locus YMR058W, strain fet3, hits give low values 1.01 | S. cerevisiae deletion strains, locus YMR078C, strain ctf18, hits give low values 0.982 | S. cerevisiae deletion strains, locus YMR125W, strain sto1, hits give low values 1.01 | S. cerevisiae deletion strains, locus YMR129W, hits give low values 1.01 | S. cerevisiae deletion strains, locus YMR205C, strain PFK2, hits give low values 1.02 | S. cerevisiae deletion strains, locus YMR223W, strain ubp8, hits give low values 0.964 | S. cerevisiae deletion strains, locus YMR231W, strain pep5, hits give low values 0.998 | S. cerevisiae deletion strains, locus YMR263W, strain SAP30, hits give low values 1.02 | S. cerevisiae deletion strains, locus YMR307W, strain GAS1, hits give low values 0.959 | S. cerevisiae deletion strains, locus YNL067W, strain RPL9B, hits give low values 1.02 | S. cerevisiae deletion strains, locus YNL071W, strain lat1, hits give low values 0.999 | S. cerevisiae deletion strains, locus YNL128W, strain TEP1, hits give low values 0.988 | S. cerevisiae deletion strains, locus YNL183C, strain NPR1, hits give low values 1 | S. cerevisiae deletion strains, locus YNL209W, strain ssb2, hits give low values 0.994 | S. cerevisiae deletion strains, locus YNL233W, strain BNI4, hits give low values 1.04 | S. cerevisiae deletion strains, locus YNL248C, strain rpa49, hits give low values 1.01 | S. cerevisiae deletion strains, locus YNL250W, strain rad50, hits give low values 0.972 | S. cerevisiae deletion strains, locus YNL271C, strain bni1, hits give low values 0.988 | S. cerevisiae deletion strains, locus YNL298W, strain CLA4, hits give low values 0.983 | S. cerevisiae deletion strains, locus YNL307C, strain MCK1, hits give low values 0.986 | S. cerevisiae deletion strains, locus YNL322C, strain KRE1 (second series), hits give low values 1.01 | S. cerevisiae deletion strains, locus YNL322C, strain KRE1, hits give low values 0.992 | S. cerevisiae deletion strains, locus YNR049C, strain mso1, hits give low values 1.01 | S. cerevisiae deletion strains, locus YNR052C, strain pop2, hits give low values 0.989 | S. cerevisiae deletion strains, locus YOL006C, strain TOP1, hits give low values 1.05 | S. cerevisiae deletion strains, locus YOL012C, strain htz1 1.13 | S. cerevisiae deletion strains, locus YOL147C, strain pex11, hits give low values 0.992 | S. cerevisiae deletion strains, locus YOR001W, strain rrp6, hits give low values 1 | S. cerevisiae deletion strains, locus YOR061W, strain CKA2, hits give low values 1 | S. cerevisiae deletion strains, locus YOR069W, strain VPS5, hits give low values 0.999 | S. cerevisiae deletion strains, locus YOR070C, strain gyp1, hits give low values 1 | S. cerevisiae deletion strains, locus YOR080W, strain dia2, hits give low values 1.01 | S. cerevisiae deletion strains, locus YOR083W, strain WHI5, hits give low values 1 | S. cerevisiae deletion strains, locus YOR106W, strain vam3, hits give low values 1.02 | S. cerevisiae deletion strains, locus YOR136W, strain idh2, hits give low values 0.994 | S. cerevisiae deletion strains, locus YOR144C, strain elg1, hits give low values 0.999 | S. cerevisiae deletion strains, locus YOR184W, strain ser1, hits give low values 0.974 | S. cerevisiae deletion strains, locus YOR231W, strain MKK1, hits give low values 1.06 | S. cerevisiae deletion strains, locus YOR265W, strain rbl2, hits give low values 1.01 | S. cerevisiae deletion strains, locus YOR270C, strain vph1, hits give low values 1.01 | S. cerevisiae deletion strains, locus YOR290C, strain snf2, hits give low values 1.01 | S. cerevisiae deletion strains, locus YOR316C, strain cot1, hits give low values 0.985 | S. cerevisiae deletion strains, locus YPL051W, strain arl3, hits give low values 1 | S. cerevisiae deletion strains, locus YPL078C, strain atp4, hits give low values 1 | S. cerevisiae deletion strains, locus YPL106C, strain sse1, hits give low values 1.01 | S. cerevisiae deletion strains, locus YPL240C, strain hsp82, hits give low values 0.997 | S. cerevisiae deletion strains, locus YPL241C, strain CIN2, hits give low values 0.987 | S. cerevisiae deletion strains, locus YPL256C, strain CLN2, hits give low values 1.02 | S. cerevisiae deletion strains, locus YPR119W, strain clb2, hits give low values 0.996 | S. cerevisiae deletion strains, locus YPR141C, strain kar3, hits give low values 0.994 | S. cerevisiae deletion strains, locus YPR163C, strain tif3, hits give low values 0.991 | S. cerevisiae deletion strains, locus YPR167C, strain met16, hits give low values 0.987 | S. cerevisiae deletion strains, strain wtn01, hits give low values 0.983 | S. cerevisiae strains, strain wild type, hits give low values 0.998

From PubChem BioAssay AID1159580 (chemical genetic matrix, 2015)
